# Screens as filed in PubChem.
# ALR inh: inhibitors of human ALR sulfhydryl oxidase, primary screen, biochemical, H2O2 detection, HRP-luminol luminescence, single point | FAD-linked sulfhydryl oxidase ALR (Homo sapiens), P55789 | purified ALR, DTT oxidation | inhibition, % (concentration not given with the values) | 290,000 compounds, 3.8% hits;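 active means mean replicate inhibition above about 79%, with every replicate also reaching it, limit read from the data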
# Target sequence (P55789 whole entry, looked up): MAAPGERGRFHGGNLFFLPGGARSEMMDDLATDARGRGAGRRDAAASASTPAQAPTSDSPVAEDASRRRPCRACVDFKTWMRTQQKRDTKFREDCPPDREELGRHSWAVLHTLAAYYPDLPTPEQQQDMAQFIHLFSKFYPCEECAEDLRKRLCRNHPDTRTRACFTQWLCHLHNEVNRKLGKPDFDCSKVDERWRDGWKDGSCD
# NSD2 inh: NSD2 histone methyltransferase inhibitors, primary screen, biochemical, AlphaScreen, single concentration, set 2 | Histone-lysine N-methyltransferase NSD2 (Homo sapiens), O96028 | NSD2 peptide methylation, 120 min | inhibition, % at 12.5 µM | 310,000 compounds, 0.54% hits | AID 743445, 2014; in the data active means inhibition above about 50%
# Mot1-301 SUMO: yeast Mot1-301 growth rescue at high temperature, primary screen, SUMOylation pathway inhibitor project, S. cerevisiae, ATP luminescence, 38.5C; growth rescue, % at 18.8 µM; S. cerevisiae Mot1-301 growth rescue; percent above DMSO median, 100 means doubled; 320,000 compounds, 1% hits;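 active means every valid replicate shows activation above 250% relative to neutral control wells; inactive means the rest, any valid replicate at or below 250%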;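 further: OY570 slx delta 5 strain wells were the positive control but not used for scaling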
# CDK5 p35 inh: inhibitors of human CDK5/p35 kinase, primary screen, biochemical, single concentration; Cyclin-dependent kinase 5 (Homo sapiens) + Cyclin-dependent kinase 5 activator 1 (Homo …; Recombinant CDK5/p35, ADP-Glo luminescence, 60 min; inhibition, % at 10 µM; 330,000 compounds, 0.01% hits; AID 488839, 2010;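 active means highest replicate inhibition of at least 50% and at least 75% of replicates reaching 50%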;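 further: plate controls were DMSO neutral control for no effect and GW8510 at 10 µM for full effect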
# Casp6 inh: human caspase-6 inhibitors, primary screen, biochemical, VEID-R110 fluorescence, single point, set 2 | inhibition, % at 12.5 µM | AID 686996, 2013 | purified caspase-6, Z-VEID-R110 cleavage fluorescence | 350,000 compounds, 0.53% hits;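 active means mean inhibition across replicates at least about 35%, with every replicate also reaching that limit, limit read from the data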;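 further: 0% = median of neutral control wells and 100% = no fluorescence left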
# Target sequence (P55212 24-179 limits assumed): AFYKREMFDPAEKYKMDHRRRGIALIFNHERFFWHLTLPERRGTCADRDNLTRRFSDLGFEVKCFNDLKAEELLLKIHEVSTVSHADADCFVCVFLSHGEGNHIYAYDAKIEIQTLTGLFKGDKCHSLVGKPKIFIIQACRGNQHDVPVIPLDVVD
# Target sequence (P55212 194-293 limits assumed): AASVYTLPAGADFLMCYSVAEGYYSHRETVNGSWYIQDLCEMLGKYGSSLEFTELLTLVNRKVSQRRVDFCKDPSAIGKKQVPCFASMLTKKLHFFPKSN
# Glyco luc inh: increase of ERlucT glycosylation luciferase signal, primary screen, N-linked glycosylation inhibitor project, D54 ERlucT cells, luminescence, set 2; 360,000 compounds, 0.23% hits; reporter increase, % at 12.5 µM; D54 ERlucT glycosylation luciferase reporter, 24 h; percent of 100 nM tunicamycin response;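 active means mean luciferase reporter signal, scaled so untreated is 0 and the glycosylation-blocking control 100, at or above a set limit in every replicate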;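 further: luciferase carries N-glycosylation sites so blocking glycosylation raises the light; 0% = median of neutral control wells and 100% = median of 100 nM tunicamycin wells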
# Mot1 SUMO dose: growth restoration of Mot1-301 yeast on galactose, dose response, SUMO pathway inhibitor project, whole organism, S. cerevisiae, ATP luminescence, cherry-picked samples; shares compounds with Mot1-301 SUMO; S. cerevisiae Mot1-301 galactose growth, 24 h; -100 = growth of slx-deleted rescue strain; growth activity, percent, % at 42 µM; 2,300 tested, under 10 active;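 active means Signal drops as the depositor expects, and the fitted half-maximal dose is no more than ten times the top valid tested dose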;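 further: more negative values mean stronger growth rescue toward the control strain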
# The depositor's hits bear a star; x = no result shown; + = active, no number; [ ] = dose if it differs, or a comment. Only some compounds are listed: those with a hit (about 3.9% of all), similar ones and a draw of the others.
SMILES,ALR inh,NSD2 inh,Mot1-301 SUMO,CDK5 p35 inh,Casp6 inh,Glyco luc inh,Mot1 SUMO dose
Cc1ccc(NS(=O)(=O)c2ccc(NC(=O)C3CCCO3)cc2)cc1 (configuration not stated),0,2,469*,0,x,-3,0
COc1ccc2[nH]c(C(=O)N/N=C/c3ccccc3OC)cc2c1,-12,1,503*,1,6,37*,0
O=C(C1CCCCC1)N1C[C@H]2[C@@H](c3ccccc31)[C@H](CO)N2C(=O)c1ccccc1,x,x,x,x,1,x,x
O=C(C1CCCC1)N1CCCCN2[C@H](CO)[C@@H](c3ccc(-c4cccc(F)c4)cc3)[C@H]2C1,x,x,x,x,1,x,x
CN(C)c1ccc(CN(Cc2ccco2)C(=O)c2ccco2)cc1,99*,24,366*,0,2,-4,0
CC(C)NC(=O)Nc1ccc2c(c1)C(=O)N([C@H](C)CO)C[C@H](C)[C@H](CN(C)CC1CCCCC1)O2,x,x,x,x,-3,x,x
C[C@H](CO)N1C[C@H](C)[C@@H](CN(C)Cc2ccc(C(=O)Nc3ccccc3N)cc2)Oc2ccc(NC(=O)Cn3cnnn3)cc2C1=O,x,x,x,x,-3,x,x
COc1ccc(N2CC(C(=O)N3CCc4ccccc43)CC2=O)cc1 (configuration not stated),x,-1,450*,0,-4,5,0
Cc1cc(C)cc(OCC(=O)NC2CCCc3ccccc32)c1 (configuration not stated),x,-2,461*,1,x,-1,0
CCCC(=O)N1CC2(C1)CN(C(=O)CC)[C@@H](CO)c1c2c2ccc(OC)cc2n1C,x,x,x,x,0,x,x
CCC1(c2ccccc2)NC(=O)N(CC(=O)N(C)CC(=O)Nc2ccc(F)c(F)c2F)C1=O (configuration not stated),-4,0,609*,-2,-3,0,1
COc1cc(/C=N/NC2=NS(=O)(=O)c3ccccc32)cc(OC)c1OC,6,21,630*,-1,2,6,0
C[C@@H]1CN([C@H](C)CO)C(=O)c2c(c3ccccc3n2C)-c2ccccc2CO[C@@H]1CN(C)S(=O)(=O)c1ccc(Cl)cc1,x,x,x,x,-1,x,x
Cc1cc(NC(=O)CSc2ncn(-c3ccccc3)n2)no1,x,0,925*,0,x,-1,0
O=C(CCCCCn1c(=O)[nH]c2ccsc2c1=O)NCc1ccc(F)cc1,10,0,883*,2,x,0,0
Cn1c(=O)[nH]c(=O)c2c1nc(Sc1ccccc1)n2CCc1ccccc1,-11,x,614*,0,-1,0,0
CNS(=O)(=O)c1cccc(C(=O)NCC2(N3CCCCC3)CCCCC2)c1,-1,12,402*,-1,1,-3,0
COc1ccc(S(=O)(=O)Nc2cccc3c2O[C@H](CN(C)C(=O)Nc2ccc(F)cc2)[C@@H](C)CN([C@@H](C)CO)C3=O)cc1,x,x,x,x,-1,x,x
CCOC(=O)c1c(N)sc(C(=O)N2CCCC(C(N)=O)C2)c1C (configuration not stated),-9,10,933*,0,x,2,1
COc1ccc(CCN2CC(C(=O)N(C)CC(=O)Nc3cccc(F)c3)CC2=O)cc1OC (configuration not stated),-2,0,451*,1,3,2,0
CCS(=O)(=O)NCC[C@@H]1CC[C@@H](NS(=O)(=O)c2cccc(F)c2)[C@@H](CO)O1,x,x,x,x,0,x,x
Cc1nn(C)c(C)c1-c1c(C#N)c(N)nc2c1CCCCCC2,-10,1,+,-1,-1,0,0
Cc1ccc(C(=O)OCC(=O)NC(C)c2ccccc2)s1 (configuration not stated),-4,48,-7,-1,1,0,x
COCC(=O)Nc1ccc2c(c1)OC[C@H](C)N(CCc1ccccc1)C[C@H](C)[C@H](OC)CN(C)C2=O,x,x,x,x,1,x,x
Cc1cc(NC(=O)c2ccc(N3C(=O)CCC3=O)cc2)no1,-3,-1,701*,-2,x,1,0
SMILES,ALR inh,NSD2 inh,Mot1-301 SUMO,CDK5 p35 inh,Casp6 inh,Glyco luc inh,Mot1 SUMO dose
COc1ccccc1C(=O)C1CCCN(C(=O)CSc2ccccn2)C1 (configuration not stated),x,-1,51,0,0,0,x
C/C=C/c1ccc2c(c1)O[C@@H](CN(C)C(=O)COC)[C@H](C)CN([C@H](C)CO)S2(=O)=O,x,x,x,x,-3,x,x
CCCC#Cc1ccc2c(c1)O[C@@H](CN(C)C(=O)c1cnccn1)[C@@H](C)CN([C@@H](C)CO)S2(=O)=O,x,x,x,x,-3,x,x
CN(C)CC(=O)N[C@@H]1CC[C@@H](CC(=O)NCCN2CCCCC2)O[C@H]1CO,x,x,x,x,1,x,x
O=C(CSc1ccc(Cl)cc1)N1N=CCC1c1ccccc1 (configuration not stated),-11,1,8,-1,2,-3,x
COCC(=O)Nc1ccc2c(c1)OC[C@H](C)N(Cc1ccccn1)C[C@@H](C)[C@H](OC)CN(C)C2=O,x,x,x,x,0,x,x
Cc1cccc(N2CCN(C(=O)CN3C(=O)NC(C)(C)C3=O)CC2)c1C,-4,-5,527*,1,-2,-1,0
CCOc1ccccc1Nc1nnc(SCc2nnc(-c3cc(OC)c(OC)c(OC)c3)o2)s1,9,0,608*,1,x,2,0
Cc1cc(NC(=O)CSCC(=O)NCc2cccc(C(F)(F)F)c2)no1,-7,0,-6,0,3,0,x
Cc1ccc(CCNC(=O)C2CCCN(S(=O)(=O)c3cnc[nH]3)C2)cc1 (configuration not stated),49,x,-16,0,-3,0,x
O=C(COC(=O)COc1ccccc1Cl)Nc1ccccc1OC(F)F,14,-6,578*,-3,x,-5,1
Cc1ccc(C)n1-n1cnc2sc3c(c2c1=O)CCCCC3,9,0,596*,1,x,-1,0
NC(=O)C1=C[C@@H](c2ccc(Br)cc2)C[C@@H](OCCCCO)O1,-40,x,554*,1,4,2,1
CN1C(=O)C(O)(CC(=O)c2ccccc2O)c2cc(Br)ccc21 (configuration not stated),51,x,-9,-1,2,5,0
COc1nc(OC)nc(N2CCC(C(=O)NC3CC3)CC2)n1,-4,-2,0,1,2,0,x
O=c1c2ccccc2nc(COc2ccccc2)n1/N=C/c1cn[nH]c1-c1ccccc1,0,1,647*,0,-2,-4,-1
